Results: PubChem BioAssay (NCATS)
Several values for one entry are separate records, joined by “and”; a condition that tells them apart may be missing. Identical values can stand only once. Records with an inconclusive call do not appear. The source holds several records for some structures; these can differ, active in one and inactive in another. A number with no mark means an inactive call. Activity calls are given as the source filed them. Calls follow the shape of the dose curve; as a rule, active = well fitted inhibition curve with a large enough effect; inconclusive = small, poorly fitted or top-dose-only effect; inactive = flat fitted curve, though single readings scatter.

system: HaCat; test: Cytotoxic Profiling of Annotated Libraries Using Quantitative High-Throughput Screening (AID 1296008); conditions: Five cell lines viability, CellTiter-Glo ATP luminescence, 48-72 h; max response: active compounds read low; also: nearly all actives have a fitted effect of over 60% in size
How it was run: (§1)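 Cells exposed to compounds for 48 or 72 hr at 37 degrees Celsius. Viability read as ATP-coupled luminescence with CellTiter-Glo after 10 min at room temperature.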
% is scaled to controls: 0 for no effect and ±100 for the full control effect; potency is read from the fitted curve at half-maximal effect.

| SMILES | max response | Potency | outcome |
| --- | --- | --- | --- |
| O=C(N[C@@H](c1ccccc1)[C@@H]1CCCCN1)c1cccc(C(F)(F)F)c1Cl | 4.43% |  |  |
| NC(=O)c1cnc(-c2ccc(C3(N)CCC3)cc2)c(-c2ccccc2)c1 | -22.7% |  |  |
| Cc1ccc(F)c(NC(=O)Nc2ccc(-c3cccc4[nH]nc(N)c34)cc2)c1 | 2.26% |  |  |
| COc1ccc(-n2c(C)c([N+](=O)[O-])c3ccc(O)cc32)cc1 | -25.5% |  |  |
| CN[C@@H](C)C(=O)N[C@H]1CN(C(=O)CC(C)C)CC[C@H]2CC[C@@H](C(=O)NC(c3ccccc3)c3ccccc3)N2C1=O |  | 16.6 µM (active) and 23.1 µM (active) |  |
| Cc1ccc([C@@H]2O[C@H](CO)[C@@H](O)[C@H](O)[C@@H]2O)cc1Cc1ccc(-c2ccc(F)cc2)s1 |  |  | inactive |
| CC(C)n1cnc2c(NCCCCCCNC(=O)OC(C)(C)C)nc(NCCO)nc21 | -3.35% |  |  |
| O=C1NC(=O)C(=Cc2ccc3nccnc3c2)S1 | -12.7% |  |  |
| O=c1cc(-c2ccccc2)oc2cc(O)c(O)c(O)c12 | 1.36% |  |  |
| CC1(C)CCC2=C(O1)c1ccccc1C(=O)C2=O |  |  | inactive |
| COCCOC(=O)C1=C(C)NC2=C(C(=O)CC(c3ccccc3OC)C2)C1c1cccc(O)c1 (stereo not drawn) | -1.34% |  |  |
| C[C@]12CC[C@@H]3c4ccc(O)cc4C[C@@H](CCCCCCCCCS(=O)CCCC(F)(F)C(F)(F)F)[C@H]3[C@H]1CC[C@H]2O (stereo partly drawn) | 0.837% |  |  |
| COc1ccc2c(Oc3ccc(NC(=O)c4c(C)n(CC(C)(C)O)n(-c5ccccc5)c4=O)cc3F)ccnc2c1 | 2.66% and -22.8% |  |  |
| CN(C)Cc1ccc(-c2nc3cccc4c3n2CCNC4=O)cc1 | -6.01% and -9.35% |  |  |
| CCc1ccc(C=C2SC(=S)NC2=O)cc1 | -1.5% |  |  |
| C[C@H](NC(=O)C(=O)Nc1ccccc1C(C)(C)C)C(=O)N[C@@H](CC(=O)O)C(=O)COc1c(F)c(F)cc(F)c1F |  |  | inactive |
| CC(C)=CC[C@@H](O)C1=CC(=O)c2c(O)ccc(O)c2C1=O |  |  | inactive |
| NS(=O)(=O)c1ccc(NC2=CC(=O)c3ccccc3C2=O)cc1 |  |  | inactive |
| CNC1CCC(N(Cc2cccc(-c3ccncc3)c2)C(=O)c2sc3c(F)ccc(F)c3c2Cl)CC1 (stereo not drawn) |  |  | inactive |
| COc1cc2ncnc(Nc3ccc(F)c(Cl)c3)c2cc1OCCCN1CCOCC1 | -57.3% | 531 nM (active) and 2.06 µM (active) |  |
| COc1cc(N2CCC(N3CCN(C)CC3)CC2)ccc1Nc1ncnc(Nc2ccccc2S(=O)(=O)C(C)C)n1 |  | 7.31 µM (active) |  |
| Cc1nnc(C(C)C)n1C1C[C@H]2CC[C@@H](C1)N2CC[C@H](NC(=O)C1CCC(F)(F)CC1)c1ccccc1 (stereo partly drawn) | 3.6% |  |  |
| c1ccc2c(Cc3c[nH]c4ccccc34)c[nH]c2c1 |  |  | inactive |
| O=C(O)c1cc(O)c2c(c1)C(=O)c1cccc(O)c1C2=O |  |  | inactive |

system: KB-3-1; test: as above; conditions: Five cell lines viability, CellTiter-Glo ATP luminescence, 48-72 h; max response: active compounds read low
How it was run: as §1

| SMILES | max response | Potency | outcome |
| --- | --- | --- | --- |
| O=C(N[C@@H](c1ccccc1)[C@@H]1CCCCN1)c1cccc(C(F)(F)F)c1Cl | -7.93% |  |  |
| NC(=O)c1cnc(-c2ccc(C3(N)CCC3)cc2)c(-c2ccccc2)c1 | -11.5% |  |  |
| NC(=O)c1cccc2[nH]c(-c3ccc([C@H]4CCCN4)cc3F)nc12 | -3.95% |  |  |
| Oc1ccc(C2=Cc3ccc(O)cc3OC2)cc1 |  | 16.6 µM (active) |  |
| COc1ccc(-n2c(C)c([N+](=O)[O-])c3ccc(O)cc32)cc1 | -1.9% |  |  |
| CN[C@@H](C)C(=O)N[C@H]1CN(C(=O)CC(C)C)CC[C@H]2CC[C@@H](C(=O)NC(c3ccccc3)c3ccccc3)N2C1=O | 2.72% and 0.688% |  |  |
| Cc1ccc([C@@H]2O[C@H](CO)[C@@H](O)[C@H](O)[C@@H]2O)cc1Cc1ccc(-c2ccc(F)cc2)s1 |  |  | inactive |
| O=C1NC(=O)C(=Cc2ccc3nccnc3c2)S1 | -0.874% |  |  |
| c1ccc2c(-c3cnn4cc(-c5ccc(N6CCNCC6)cc5)cnc34)ccnc2c1 |  | 3.32 µM (active) |  |
| O=c1cc(-c2ccccc2)oc2cc(O)c(O)c(O)c12 | -0.922% |  |  |
| CC1(C)CCC2=C(O1)c1ccccc1C(=O)C2=O | 7.27% |  |  |
| COCCOC(=O)C1=C(C)NC2=C(C(=O)CC(c3ccccc3OC)C2)C1c1cccc(O)c1 (stereo not drawn) | -11.3% |  |  |
| C[C@]12CC[C@@H]3c4ccc(O)cc4C[C@@H](CCCCCCCCCS(=O)CCCC(F)(F)C(F)(F)F)[C@H]3[C@H]1CC[C@H]2O (stereo partly drawn) | 4.81% |  |  |
| COc1ccc2c(Oc3ccc(NC(=O)c4c(C)n(CC(C)(C)O)n(-c5ccccc5)c4=O)cc3F)ccnc2c1 | -19.2% |  |  |
| Clc1ccc(C(c2ccc(Cl)cc2)n2cc[n+](CC(OCc3ccc(Cl)cc3Cl)c3ccc(Cl)cc3Cl)c2)cc1 (stereo not drawn) |  | 18.7 µM (active) |  |
| Cc1ccc(C(=O)Nc2cccc(C(F)(F)F)c2)cc1Nc1nc(-c2cccnc2)nc2c1cnn2C | -14.6% |  |  |
| O=C(NOCC(O)CO)c1cc(Br)c(F)c(F)c1Nc1ccc(I)cc1F (stereo not drawn) | -16.7% |  |  |
| CCc1ccc(C=C2SC(=S)NC2=O)cc1 | -5.67% |  |  |
| C[C@H](NC(=O)C(=O)Nc1ccccc1C(C)(C)C)C(=O)N[C@@H](CC(=O)O)C(=O)COc1c(F)c(F)cc(F)c1F |  |  | inactive |
| CC(C)=CC[C@@H](O)C1=CC(=O)c2c(O)ccc(O)c2C1=O | 6.3% |  |  |
| NS(=O)(=O)c1ccc(NC2=CC(=O)c3ccccc3C2=O)cc1 | 7.69% |  |  |
| COc1cc2ncnc(Nc3ccc(F)c(Cl)c3)c2cc1OCCCN1CCOCC1 | -3.97% and -1.38% and 3.83% |  |  |
| Nc1nc(F)nc2c1ncn2[C@@H]1O[C@H](COP(=O)(O)O)[C@@H](O)[C@H]1O |  |  | inactive |
| CC[C@@H]1C=C(C)C[C@H](C)C[C@H](OC)[C@H]2O[C@@](O)(C(=O)C(=O)N3CCCC[C@@H]3C(=O)O[C@H](C(C)=C[C@@H]3CC[C@H](Cl)[C@H](OC)C3)[C@H](C)[C@@H](O)CC1=O)[C@H](C)C[C@H]2OC |  |  | inactive |
| COc1cc(N2CCC(N3CCN(C)CC3)CC2)ccc1Nc1ncnc(Nc2ccccc2S(=O)(=O)C(C)C)n1 |  | 8.33 µM (active) |  |
| Cc1nnc(C(C)C)n1C1C[C@H]2CC[C@@H](C1)N2CC[C@H](NC(=O)C1CCC(F)(F)CC1)c1ccccc1 (stereo partly drawn) | 3.29% |  |  |
| c1ccc2c(Cc3c[nH]c4ccccc34)c[nH]c2c1 | -13.3% |  |  |
| O=C(O)c1cc(O)c2c(c1)C(=O)c1cccc(O)c1C2=O | 0.608% |  |  |
